From PubChem BioAssay AID1345085 (National Center for Advancing Translational Sciences (NCATS), 2018)
Records with an inconclusive call do not appear. Where a call stands in place of a potency, no number is given. The source made the active and inactive calls. Calls follow the shape of the dose curve; as a rule, active = well fitted cell-killing curve with a large enough effect; inconclusive = small, poorly fitted or top-dose-only effect, or effect the other way; inactive = no such curve, though single readings can be large or run the other way.
Also: nearly all actives have a fitted effect of over 55% in size.
Potency is read from the fitted curve at half-maximal effect.

Each compound was assayed on CASKI (assay: Confirmatory qHTS for gynecologic anti-cancer compounds from libraries of approved drugs and bioactive compounds). Settings: gynecologic cancer cell panel viability, ATPlite luminescence, 48 h; series mostly up to 57.6 µM.
Description: National Center for Advancing Translational Sciences [NCATS] Assay Overview: Chemotherapeutic drug responses vary from cancer to cancer and from patient to patient. These variations could be caused by a number of factors including patient genomic background, tumor mutations, tumor heterogeneity, and aspects of drug treatment. Chemotherapeutic drug resistance is also a common issue and can lead to ineffective treatment and patient death. Here we have profiled the cell killing effects of thousands of compounds to characterize the responses in three gynecological cancers, identify cancer-selective compounds, and understand the diversity of responses to these compounds from pan-cancer suppressors to single cell line selective compounds. In this assay, we screened a 7,914 compound drug library that included approved drug and bioactive compounds in six ovarian, three cervical, and two placental cancer cell lines using the ATPlite assay for cell viability. ATPlite is a luminescence based assay reliant on the conversion of a luciferase substrate to light in the presence of ATP. As a cytotoxic compound will suppress growth and decrease the number of cells, the concentration of ATP will decrease, and less light signal will be detected in the well. Hits were selected from the primary screen for follow-up confirmation. For the confirmation screens, the ovarian cancer cell lines included CAOV-3, SK-OV-3, SW 626, ES-2, PA-1, and TOV-21G. The cervical cancer cell lines included HeLa, Ca Ski, and C-33 A. The placental cancer cell lines included JEG-3 and JAR. HEK 293T cells were used as the control cell line to determine the selectivity index. The ATPlite assay was used to determine the IC50 values.
Assay Protocol Summary: 1,000 cells in 4 uL of media were dispensed into white, solid bottom 1536-well plates using a Multidrop Combi (Thermo Scientific). The Assay plates were incubated for 16 hours at 37 C with 5% CO2 in assay plates, followed by the addition of 23 nL of DMSO or drug dissolved in DMSO. . Each compound was assayed in 11 concentrations (1:3 dilution) from 57.5 uM to 0.977 nM, using the automated Wako 1536 Pin Tool workstation and incubated at 37 C with 5% CO2 48 hours. 4 uL of ATPlite, the ATP monitoring reagent, was then added to the each well of the assay plates using the Multidrop Combi reagent dispenser followed by incubation for 15 minutes at room temperature. The resulting luminescence was measured using the ViewLux plate reader.
With `CCOc1ccccc1-n1c(C(C)N2CCN(C(=O)COc3ccc(Cl)cc3)CC2)nc2ccccc2c1=O` (centres undefined) the Potency was “inactive”. With `C/C=C(/C)C(=O)O[C@H]1C(C)=C2[C@H]([C@@H]1OC(=O)CCCCCCC)[C@@](C)(OC(C)=O)C[C@H](OC(=O)CCC)[C@@]1(O)[C@H]2OC(=O)[C@@]1(C)O` the Potency was 34.3 µM (active). With `C[C@H]1CCC/C=C/C2C[C@H](O)C[C@H]2[C@H](O)/C=C/C(=O)O1` (some centres undefined) the Potency was 0.611 µM (active). With `C=C(C)[C@H]1Cc2c(ccc3c2O[C@@H]2COc4cc(OC)c(OC)cc4[C@@H]2C3=O)O1` the Potency was 0.109 µM (active). In the case of `C[C@]12CC[C@H]3[C@@H](CCC4=CC(=O)CC[C@@H]43)[C@@H]1CC[C@@H]2OC(=O)CCc1ccccc1`, the Potency is reported as “inactive”. In the case of `O=C(O)Cc1ccccc1`, the Potency is reported as “inactive”. For `Cc1sc2c(c1C)C(c1ccc(Cl)cc1)=NC(CC(=O)OC(C)(C)C)c1nnc(C)n1-2` (centres undefined), the Potency was 7.69 µM (active). For `CCC(=O)O[C@H]1CC[C@H]2[C@@H]3CCC4=CC(=O)CC[C@]4(C)[C@H]3CC[C@]12C`, the Potency was “inactive”. For `CCN1CCN(C(=O)Cc2ccc(Nc3ncc(F)c(Nc4ccc(C(=O)Nc5ccccc5Cl)cc4)n3)cc2)CC1`, the Potency was “inactive”.
